Assay results as given in PubChem BioAssay.
Results filed as inconclusive are left out. Activity calls are given as the source filed them.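 How the source made its calls, unless noted: active means normalized viability below 100% at a tested concentration; inactive means the rest.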

Experiments:
[1] = growth inhibition of DIPG glioma cells, dose response, cell-based, SU-DIPG-XVII, MIPE5.0, CellTiter-Glo, qHTS (AID 1347060; cut-off not given, nearly all actives have AC50 up to about 26 µM;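 on AC50: cells exposed to compound for 48 hours before viability readout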); conditions: SU-DIPG-XVII viability, CellTiter-Glo ATP luminescence
[2] = growth inhibition of DIPG glioma cells, dose response, cell-based, SU-DIPG-XIII, MIPE4.0, CellTiter-Glo, qHTS (AID 1347061; cut-off not given, nearly all actives have AC50 up to about 37 µM;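 further: cells exposed to compound for 48 hours before readout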); conditions: SU-DIPG-XIII viability, CellTiter-Glo ATP luminescence
[3] = growth inhibition of DIPG glioma cells, dose response, cell-based, SU-DIPG-IV, MIPE4.0, CellTiter-Glo, qHTS (AID 1347063; cut-off not given, nearly all actives have AC50 up to about 30 µM;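 further: compound exposure lasted 48 hours before the viability readout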); conditions: SU-DIPG-IV viability, CellTiter-Glo ATP luminescence
[4] = viability loss in pontine glioma line – cell-based, SU-DIPG-XXV, MIPE5.0, CellTiter-Glo, qHTS, dose response (AID 1347065; cut-off not given, nearly all actives have AC50 up to about 26 µM;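 further: cells exposed to compound for 48 hours before ATP readout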); conditions: CellTiter-Glo ATP luminescence
[5] = SU-DIPG-VI glioma cell viability, MIPE4.0 library, CellTiter-Glo luminescence, qHTS (AID 1347066; cut-off not given, nearly all actives have AC50 up to about 30 µM;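 further: cells exposed to compound for 48 hours before readout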); conditions: CellTiter-Glo ATP luminescence
[6] = JHH-DIPG-1 glioma cell viability, MIPE5.0 library, CellTiter-Glo luminescence, qHTS (AID 1347067; cut-off not given, nearly all actives have AC50 up to about 26 µM;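 further: cells exposed to compound for 48 hours before readout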); conditions: JHH-DIPG-1 glioma viability, CellTiter-Glo ATP luminescence
[7] = sensitizers of A549 cells to miR-34 induction, primary screen, imaging, A549 dox-inducible miR-34, nuclei and caspase counts (AID 1347080;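 active means compounds whose cell count with miR-34 switched on is under 0.7 times the count with it off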); conditions: A549 miR-34 inducible, Hoechst nuclei count, 48 h
[8] = survival rescue of mitochondrial mutant cells in low glucose, primary screen, MELAS cybrids, Rieske KO mouse fibroblasts, CellTiter-Glo (AID 1508586;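 active means mean z-score across replicates of 1.96 or higher in either the MELAS or the Rieske mutant cell line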;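 further: z relative to plate mean and SD of compound and empty wells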)
[9] = ovarian cancer cell viability with rucaparib, profiling panel, oncology-focused library, rucaparib conditional (AID 1508598); conditions: patient-derived ovarian cancer cells, CellTiter-Glo viability, 144 h, stronger effect = lower value
[10] = growth inhibition of DIPG glioma cells, dose response, cell-based, SU-DIPG-XIII, MIPE5.0, CellTiter-Glo, qHTS (AID 1347064; cut-off not given, nearly all actives have AC50 up to about 23 µM;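 on AC50: cells exposed to compound for 48 hours before the viability read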); conditions: SU-DIPG-XIII viability, CellTiter-Glo ATP luminescence
[11] = SU-DIPG-XXV glioma cell viability, MIPE5.0 library, qHTS (AID 1347068; cut-off not given, nearly all actives have IC50 up to about 30 µM)
[12] = modifiers of HSF1 nuclear foci, imaging, Selleck Cancer Library (AID 1347162; in the data active means plate-normalised HSF1 focus index below about 0.46); conditions: human cells, at 10 µM; SSMD: measured here: HSF1 foci SSMD mean; cell count: measured here: cell number; plate-normalised HSF1 focus index: stronger effect = lower value
[13] = stronger effect = lower value, cell number ratio, induced over uninduced
[14] = measured here: relative caspase fold change +Dox/-Dox
[15] = measured here: total cells with miR-34 induction, stronger effect = lower value
[16] = measured here: total cells without miR-34 induction
[17] = MELAS cybrid survival, CellTiter-Glo 48 h, stronger effect = higher value
[18] = Rieske KO mouse fibroblast survival, CellTiter-Glo 72 h

Nc1cccc2c1C(=O)N(C1CCC(=O)NC1=O)C2=O (stereo not drawn)
0.628: z-score [8, 18]
0.842: fold change [7, 14]
active: AC50 [4] 0.00118 µM | viability ([9]; at 0.313 µM, OCI-P5x cells, with rucaparib 20 µM, 100% = cells with rucaparib alone) 99.9% | viability ([9]; at 1.25 µM, OCI-P5x cells, with rucaparib 20 µM, 100% = cells with rucaparib alone) 88.7% | viability ([9]; at 1.25 µM, OCI-P5x cells, without rucaparib) 97.8% | viability ([9]; at 5 µM, OCI-P5x cells, with rucaparib 20 µM, 100% = cells with rucaparib alone) 84.6% | viability ([9]; at 5 µM, OCI-P5x cells, without rucaparib) 97.3%
8200: cell count [7, 15]
inactive: outcome [1] | outcome [2] | outcome [3] | outcome [5] | outcome [6] | fold change [7, 13] 0.865 | z-score [8, 17] 0.05 | viability ([9]; at 0.000305 µM, OCI-C5x cells, with rucaparib 10 µM, 100% = cells with rucaparib alone) 110% | viability ([9]; at 0.000305 µM, OCI-C5x cells, without rucaparib) 124% | viability ([9]; at 0.000305 µM, OCI-P5x cells, with rucaparib 20 µM, 100% = cells with rucaparib alone) 110% | viability ([9]; at 0.000305 µM, OCI-P5x cells, without rucaparib) 127% | viability ([9]; at 0.00122 µM, OCI-C5x cells, with rucaparib 10 µM, 100% = cells with rucaparib alone) 109% | viability ([9]; at 0.00122 µM, OCI-C5x cells, without rucaparib) 124% | viability ([9]; at 0.00122 µM, OCI-P5x cells, with rucaparib 20 µM, 100% = cells with rucaparib alone) 107% | viability ([9]; at 0.00122 µM, OCI-P5x cells, without rucaparib) 125% | viability ([9]; at 0.00488 µM, OCI-C5x cells, with rucaparib 10 µM, 100% = cells with rucaparib alone) 112% | viability ([9]; at 0.00488 µM, OCI-C5x cells, without rucaparib) 121% | viability ([9]; at 0.00488 µM, OCI-P5x cells, with rucaparib 20 µM, 100% = cells with rucaparib alone) 102% | viability ([9]; at 0.00488 µM, OCI-P5x cells, without rucaparib) 118% | viability ([9]; at 0.0195 µM, OCI-C5x cells, with rucaparib 10 µM, 100% = cells with rucaparib alone) 115% | viability ([9]; at 0.0195 µM, OCI-C5x cells, without rucaparib) 125% | viability ([9]; at 0.0195 µM, OCI-P5x cells, with rucaparib 20 µM, 100% = cells with rucaparib alone) 105% | viability ([9]; at 0.0195 µM, OCI-P5x cells, without rucaparib) 114% | viability ([9]; at 0.0781 µM, OCI-C5x cells, with rucaparib 10 µM, 100% = cells with rucaparib alone) 117% | viability ([9]; at 0.0781 µM, OCI-C5x cells, without rucaparib) 112% | viability ([9]; at 0.0781 µM, OCI-P5x cells, with rucaparib 20 µM, 100% = cells with rucaparib alone) 104% | viability ([9]; at 0.0781 µM, OCI-P5x cells, without rucaparib) 118% | viability ([9]; at 0.313 µM, OCI-C5x cells, with rucaparib 10 µM, 100% = cells with rucaparib alone) 110% | viability ([9]; at 0.313 µM, OCI-C5x cells, without rucaparib) 116% | viability ([9]; at 0.313 µM, OCI-P5x cells, without rucaparib) 107% | viability ([9]; at 1.25 µM, OCI-C5x cells, with rucaparib 10 µM, 100% = cells with rucaparib alone) 118% | viability ([9]; at 1.25 µM, OCI-C5x cells, without rucaparib) 117% | viability ([9]; at 5 µM, OCI-C5x cells, with rucaparib 10 µM, 100% = cells with rucaparib alone) 105% | viability ([9]; at 5 µM, OCI-C5x cells, without rucaparib) 110%
9490: cell count [7, 16]

N#CC1(c2ccc(NC(=O)c3cccnc3NCc3ccncc3)cc2)CCCC1
6630: cell count [7, 15]
1.08: fold change [7, 14]
7700: cell count [7, 16]
inactive: outcome [1] | outcome [2] | outcome [10] | outcome [4] | outcome [5] | outcome [6] | outcome [11] | fold change [7, 13] 0.862 | z-score [8, 17] -0.704
0.694: z-score [8, 18]

CC#CCn1c(N2CCC[C@@H](N)C2)nc2c1c(=O)n(Cc1nc(C)c3ccccc3n1)c(=O)n2C
inactive: outcome [1] | outcome [2] | outcome [10] | outcome [4] | outcome [5] | outcome [6] | outcome [11]

CO[C@H]1C[C@@H]2CC[C@@H](C)[C@@](O)(O2)C(=O)C(=O)N2CCCC[C@H]2C(=O)O[C@H]([C@H](C)C[C@@H]2CC[C@@H](OC(=O)C(C)(CO)CO)[C@H](OC)C2)CC(=O)[C@H](C)/C=C(\C)[C@@H](O)[C@@H](OC)C(=O)[C@H](C)C[C@H](C)/C=C/C=C/C=C/1C
inactive: outcome [2] | plate-normalised HSF1 focus index [12] 1.05
0.578: SSMD [12]
active: AC50 [1] 14.4 µM | AC50 [4] 12.9 µM | AC50 [5] 9.35 µM | AC50 [6] 14.4 µM
6900: cell count [12]

Clc1ccc(C2(c3ccc(-c4cn[nH]c4)cc3)CCNCC2)cc1
active: AC50 [1] 18.6 µM | AC50 [10] 14.8 µM | AC50 [4] 10.5 µM | z-score [8, 17] 5.75
inactive: outcome [2] | outcome [5] | fold change [7, 13] 0.914
1.06: fold change [7, 14]
2520: cell count [7, 15]
-3.02: z-score [8, 18]
2760: cell count [7, 16]
